Measured values as given in paper PMC11006913.
Substitutions are numbered along the chain they refer to.

Key:
Assay in all cases: PBM; 200 nM protein, PBS
Settings in all cases: dsDNA, one strand shown
[1] = target: T1, SIX6 (Homo sapiens, UniProt O95475 114-200, L167I)
T1 sequence: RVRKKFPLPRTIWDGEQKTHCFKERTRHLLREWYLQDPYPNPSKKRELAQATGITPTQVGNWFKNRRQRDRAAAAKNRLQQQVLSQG

[2] = target: T2, SIX6 (Homo sapiens, UniProt O95475 114-200, L143V)
T2 sequence: T1 sequence with L30V, I54L

[3] = target: T3, SIX6 (Homo sapiens, UniProt O95475 114-200, H141N)
T3 sequence: T1 sequence with H28N, I54L

[4] = target: T4, SIX6 (Homo sapiens, UniProt O95475 114-200, T165P)
T4 sequence: T1 sequence with T52P, I54L

[5] = target: T5, SIX6 (Homo sapiens, UniProt O95475 114-200, L167M)
T5 sequence: T1 sequence with I54M

[6] = target: T6, SIX6 (Homo sapiens, UniProt O95475 114-200, L143M)
T6 sequence: T1 sequence with L30M, I54L

[7] = target: T7, SIX6 (Homo sapiens, UniProt O95475 114-200, L143I)
T7 sequence: T1 sequence with L30I, I54L

[8] = target: T8, SIX6 (Homo sapiens, UniProt O95475 114-200, T165G)
T8 sequence: T1 sequence with T52G, I54L

[9] = target: T9, SIX6 (Homo sapiens, UniProt O95475 114-200, T139Q)
T9 sequence: T1 sequence with T26Q, I54L

[10] = target: T10, SIX6 (Homo sapiens, UniProt O95475 114-200, T165A)
T10 sequence: T1 sequence with T52A, I54L

[11] = target: T11, SIX6 (Homo sapiens, UniProt O95475 114-200, L167V)
T11 sequence: T1 sequence with I54V

[12] = target: T12, SIX6 (Homo sapiens, UniProt O95475 114-200)
T12 sequence: T1 sequence with I54L

[13] = target: T13, SIX6 (Homo sapiens, UniProt O95475 114-200, T165I)
T13 sequence: T1 sequence with T52I, I54L

AAGATATC
binding signal [1]: 11.2 upbm affinity estimate (log intensity, higher = more binding, comparable within an allelic series)
binding signal [2]: 10.4 upbm affinity estimate (log intensity, higher = more binding, comparable within an allelic series)
binding signal [3]: 11.2 upbm affinity estimate (log intensity, higher = more binding, comparable within an allelic series)
binding signal [4]: 10.1 upbm affinity estimate (log intensity, higher = more binding, comparable within an allelic series)
binding signal [5]: 10.7 upbm affinity estimate (log intensity, higher = more binding, comparable within an allelic series)
binding signal [6]: 11 upbm affinity estimate (log intensity, higher = more binding, comparable within an allelic series)
binding signal [7]: 10.3 upbm affinity estimate (log intensity, higher = more binding, comparable within an allelic series)
binding signal [8]: 11.1 upbm affinity estimate (log intensity, higher = more binding, comparable within an allelic series)
binding signal [9]: 11.1 upbm affinity estimate (log intensity, higher = more binding, comparable within an allelic series)
binding signal [10]: 11 upbm affinity estimate (log intensity, higher = more binding, comparable within an allelic series)
binding signal [11]: 11 upbm affinity estimate (log intensity, higher = more binding, comparable within an allelic series)
binding signal [12]: 10.9 upbm affinity estimate (log intensity, higher = more binding, comparable within an allelic series)
binding signal [13]: 10.9 upbm affinity estimate (log intensity, higher = more binding, comparable within an allelic series)

AGTGATAC
binding signal [1]: 11.6 upbm affinity estimate (log intensity, higher = more binding, comparable within an allelic series)
binding signal [2]: 10.5 upbm affinity estimate (log intensity, higher = more binding, comparable within an allelic series)
binding signal [3]: 11.5 upbm affinity estimate (log intensity, higher = more binding, comparable within an allelic series)
binding signal [4]: 9.81 upbm affinity estimate (log intensity, higher = more binding, comparable within an allelic series)
binding signal [5]: 10.9 upbm affinity estimate (log intensity, higher = more binding, comparable within an allelic series)
binding signal [6]: 11.2 upbm affinity estimate (log intensity, higher = more binding, comparable within an allelic series)
binding signal [7]: 10.5 upbm affinity estimate (log intensity, higher = more binding, comparable within an allelic series)
binding signal [8]: 11.6 upbm affinity estimate (log intensity, higher = more binding, comparable within an allelic series)
binding signal [9]: 11.5 upbm affinity estimate (log intensity, higher = more binding, comparable within an allelic series)
binding signal [10]: 11.5 upbm affinity estimate (log intensity, higher = more binding, comparable within an allelic series)
binding signal [11]: 11.4 upbm affinity estimate (log intensity, higher = more binding, comparable within an allelic series)
binding signal [12]: 11.2 upbm affinity estimate (log intensity, higher = more binding, comparable within an allelic series)
binding signal [13]: 11.4 upbm affinity estimate (log intensity, higher = more binding, comparable within an allelic series)

ATTGATAC
binding signal [1]: 11.4 upbm affinity estimate (log intensity, higher = more binding, comparable within an allelic series)
binding signal [2]: 10.5 upbm affinity estimate (log intensity, higher = more binding, comparable within an allelic series)
binding signal [3]: 11.5 upbm affinity estimate (log intensity, higher = more binding, comparable within an allelic series)
binding signal [4]: 9.95 upbm affinity estimate (log intensity, higher = more binding, comparable within an allelic series)
binding signal [5]: 10.8 upbm affinity estimate (log intensity, higher = more binding, comparable within an allelic series)
binding signal [6]: 11.2 upbm affinity estimate (log intensity, higher = more binding, comparable within an allelic series)
binding signal [7]: 10.5 upbm affinity estimate (log intensity, higher = more binding, comparable within an allelic series)
binding signal [8]: 11.4 upbm affinity estimate (log intensity, higher = more binding, comparable within an allelic series)
binding signal [9]: 11.2 upbm affinity estimate (log intensity, higher = more binding, comparable within an allelic series)
binding signal [10]: 11.4 upbm affinity estimate (log intensity, higher = more binding, comparable within an allelic series)
binding signal [11]: 11.2 upbm affinity estimate (log intensity, higher = more binding, comparable within an allelic series)
binding signal [12]: 11.2 upbm affinity estimate (log intensity, higher = more binding, comparable within an allelic series)
binding signal [13]: 11.2 upbm affinity estimate (log intensity, higher = more binding, comparable within an allelic series)

TGTATCAA
binding signal [1]: 11.2 upbm affinity estimate (log intensity, higher = more binding, comparable within an allelic series)
binding signal [2]: 10.4 upbm affinity estimate (log intensity, higher = more binding, comparable within an allelic series)
binding signal [3]: 11.2 upbm affinity estimate (log intensity, higher = more binding, comparable within an allelic series)
binding signal [4]: 9.94 upbm affinity estimate (log intensity, higher = more binding, comparable within an allelic series)
binding signal [5]: 10.7 upbm affinity estimate (log intensity, higher = more binding, comparable within an allelic series)
binding signal [6]: 11 upbm affinity estimate (log intensity, higher = more binding, comparable within an allelic series)
binding signal [7]: 10.4 upbm affinity estimate (log intensity, higher = more binding, comparable within an allelic series)
binding signal [8]: 11.3 upbm affinity estimate (log intensity, higher = more binding, comparable within an allelic series)
binding signal [9]: 11.2 upbm affinity estimate (log intensity, higher = more binding, comparable within an allelic series)
binding signal [10]: 11.3 upbm affinity estimate (log intensity, higher = more binding, comparable within an allelic series)
binding signal [11]: 11 upbm affinity estimate (log intensity, higher = more binding, comparable within an allelic series)
binding signal [12]: 11.1 upbm affinity estimate (log intensity, higher = more binding, comparable within an allelic series)
binding signal [13]: 11.1 upbm affinity estimate (log intensity, higher = more binding, comparable within an allelic series)

GTATCAAC
binding signal [1]: 11.2 upbm affinity estimate (log intensity, higher = more binding, comparable within an allelic series)
binding signal [2]: 10.3 upbm affinity estimate (log intensity, higher = more binding, comparable within an allelic series)
binding signal [3]: 11.3 upbm affinity estimate (log intensity, higher = more binding, comparable within an allelic series)
binding signal [4]: 9.76 upbm affinity estimate (log intensity, higher = more binding, comparable within an allelic series)
binding signal [5]: 10.6 upbm affinity estimate (log intensity, higher = more binding, comparable within an allelic series)
binding signal [6]: 11 upbm affinity estimate (log intensity, higher = more binding, comparable within an allelic series)
binding signal [7]: 10.4 upbm affinity estimate (log intensity, higher = more binding, comparable within an allelic series)
binding signal [8]: 11.4 upbm affinity estimate (log intensity, higher = more binding, comparable within an allelic series)
binding signal [9]: 11.3 upbm affinity estimate (log intensity, higher = more binding, comparable within an allelic series)
binding signal [10]: 11.3 upbm affinity estimate (log intensity, higher = more binding, comparable within an allelic series)
binding signal [11]: 11 upbm affinity estimate (log intensity, higher = more binding, comparable within an allelic series)
binding signal [12]: 11.1 upbm affinity estimate (log intensity, higher = more binding, comparable within an allelic series)
binding signal [13]: 11.1 upbm affinity estimate (log intensity, higher = more binding, comparable within an allelic series)

GTATCAGA
binding signal [1]: 11.1 upbm affinity estimate (log intensity, higher = more binding, comparable within an allelic series)
binding signal [2]: 10.3 upbm affinity estimate (log intensity, higher = more binding, comparable within an allelic series)
binding signal [3]: 11.1 upbm affinity estimate (log intensity, higher = more binding, comparable within an allelic series)
binding signal [4]: 9.63 upbm affinity estimate (log intensity, higher = more binding, comparable within an allelic series)
binding signal [5]: 10.6 upbm affinity estimate (log intensity, higher = more binding, comparable within an allelic series)
binding signal [6]: 10.9 upbm affinity estimate (log intensity, higher = more binding, comparable within an allelic series)
binding signal [7]: 10.2 upbm affinity estimate (log intensity, higher = more binding, comparable within an allelic series)
binding signal [8]: 11.1 upbm affinity estimate (log intensity, higher = more binding, comparable within an allelic series)
binding signal [9]: 11.1 upbm affinity estimate (log intensity, higher = more binding, comparable within an allelic series)
binding signal [10]: 11.1 upbm affinity estimate (log intensity, higher = more binding, comparable within an allelic series)
binding signal [11]: 10.9 upbm affinity estimate (log intensity, higher = more binding, comparable within an allelic series)
binding signal [12]: 10.9 upbm affinity estimate (log intensity, higher = more binding, comparable within an allelic series)
binding signal [13]: 10.8 upbm affinity estimate (log intensity, higher = more binding, comparable within an allelic series)
